Data on three molecules can be found in PubChem BioAssay (NCI).

What all share (assay): NCI-60 one-dose screen, 48 h (100 = growth as untreated, 0 = no growth, -100 = all killed)
Common to all, as to settings: 10 µM unless noted

For assay [1], the system named is HOP-62 NSCLC.
Assay [2] has as its system NCI-H460 lung.
For assay [3], the system named is A549/ATCC NSCLC.
The subject of assay [4] is 786-0 renal.
Assay [5] has as its system DU-145 prostate.
In assay [6] the test system is MALME-3M melanoma.
Assay [7] has as its system RXF 393 renal.
Assay [8] relates to SF-295 CNS.
The subject of assay [9] is UACC-257 melanoma.
Assay [10] has as its system M14 melanoma.
The subject of assay [11] is SNB-19 CNS.
In assay [12] the test system is SK-MEL-2 melanoma.
Assay [13] has as its system UO-31 renal.
Assay [14] deals with A498 renal.
Assay [15] concerns RPMI-8226 leukemia.
Assay [16] deals with OVCAR-5 ovarian.
Assay [17] has as its system OVCAR-4 ovarian.
The subject of assay [18] is T-47D breast.
Assay [19] relates to HCC-2998 colon.
For assay [20], the system named is HL-60(TB) leukemia.

SMILES strings stand for the structures. Compounds without any hit were thinned out: in the full panel of roughly 83,000, 20% have a hit.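 48-hour exposure, single concentration, 96-well plates; percent growth endpoint where 0 means no net growth. Active: below 10.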 Unmarked numbers belong to inactive results. Active and inactive are the calls of the source.

As for `CCCCCCCC(=O)OCC/C=C/C1OC1C1OC(=O)/C=C\C=C\c2nc(oc2C)/C=C(/C)CCC2OC2C1OC(=O)NC(C)=O` (centres undefined), the growth was -11.6% (active) in assay [1]; -51.5% (active) in assay [2]; 5.19% (active) in [3]; -53.8% (active) in [4]; -74.5% (active) in [5]; -12.4% (active) in [6]. For the same molecule, the growth in assay [7] was -58.3% (active); in assay [8] it was -37.6% (active); in [9], 5.16% (active); in [10], -20.4% (active); in assay [11], -56.8% (active); in assay [12] it was -44.5% (active). Besides, the growth was 2.49% (active) in assay [13]; -82.5% (active) in assay [14]; -55.7% (active) in assay [15]; -22% (active) in [16]; 8.12% (active) in assay [17]; -42.6% (active) in [18]. Besides, in assay [19], the growth is -92.8% (active).

As to `Cc1cccc(N(C)c2cccc3c2C(=O)[Se]C3)c1C`, the growth was 18.8% in [1]; 62.8% in [2]; 15.8% in [3]; 78% in assay [4]; 34.6% in assay [5]; 63.7% in assay [6]. In addition, the growth in assay [7] is 44.7%; in assay [8], 20.7%; in assay [9], 50.7%; in [10], 26.7%; in assay [11] it was 58.8%; in assay [12], 62.8%. In addition, the growth in assay [13] was 23%; in assay [20], -17.1% (active); in assay [15], 81.9%; in [16], 25.5%; in assay [17], 40.7%; in assay [18], 73.4%. For the same molecule, in assay [19], the growth is 47.5%.

Take `ClCCN(CCCl)C(c1ccccc1)c1ccc(Cl)cc1` (centres undefined): the growth was 108% in assay [1]; 88.9% in assay [3]; 87.5% in assay [4]; 69.5% in assay [5]; 88.4% in assay [7]; 75.5% in [8]. The growth was 90.9% in [9]; 90.4% in assay [10]; 81.6% in [11]; 104% in [13]; 15.1% in assay [20]; 42.1% in assay [15]. The growth was 118% in [16], 96.9% in assay [17], 103% in assay [18] and 68.6% in assay [19].
